# The source made the active and inactive calls. Rule for the calls: active = hit-call score of the fitted dose curve at least 0.9, where 1 is the maximum; inactive = score below 0.9.
# Legend:
# [1] = read-out: Macrophage colony-stimulating factor (MCSF), CSF1 (gene 1435); assay: BSK_hDFCGF_MCSF: BioMAP Diversity Plus: hDFCGF Assay for Macrophage colony-stimulating factor (MCSF) Biomarker Activity (AID 2283060); conditions: primary human foreskin fibroblasts; actives raise or lower the signal
# Method in brief: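 ELISA read-out of M-CSF in human dermal foreskin fibroblast cultures, 24 h after chemical dosing; gain or loss of signal fitted bidirectionally relative to DMSO baseline.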
# [2] = BSK_hDFCGF_SRB: Viability Assessment in the BioMAP Diversity Plus: hDFCGF Assay (AID 2283061); conditions: primary human foreskin fibroblasts;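 note: cells exposed to compound for 24 h before the read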
# Method in brief: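 Primary human foreskin fibroblasts; 24 h post-dose; fixed 10% TCA, stained 0.1% SRB, A560 read; total protein as overt cytotoxicity measure; curves fit bidirectionally vs DMSO control.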
# [3] = read-out: TIMP metallopeptidase inhibitor 1 (TIMP1), TIMP1 (gene 7076); assay: BSK_hDFCGF_TIMP1: BioMAP Diversity Plus: hDFCGF Assay for TIMP metallopeptidase inhibitor 1 (TIMP1) Biomarker Activity (AID 2283062); conditions: primary human foreskin fibroblasts; actives raise or lower the signal
# Method in brief: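 ELISA readout of TIMP-1 from human dermal foreskin fibroblast cultures 24 h post-dosing. Curves were fitted in both directions against DMSO baseline, with SRB total-protein staining in parallel cultures as a cytotoxicity check.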
# [4] = read-out: Monokine induced gamma interferon (MIG), CXCL9 (gene 4283); assay: BSK_hDFCGF_MIG: BioMAP Diversity Plus: hDFCGF Assay for Monokine induced gamma interferon (MIG) Biomarker Activity (AID 2283063); conditions: primary human foreskin fibroblasts; actives raise or lower the signal
# Method in brief: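 Fibroblasts (human foreskin, primary) dosed, 24 h, MIG by ELISA; fit bidirectional vs DMSO.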
# [5] = read-out: Matrix Metallopeptidase 1 (MMP1), MMP1 (gene 4312); assay: BSK_hDFCGF_MMP1: BioMAP Diversity Plus: hDFCGF Assay for Matrix Metallopeptidase 1 (MMP1) Biomarker Activity (AID 2283064); conditions: primary human foreskin fibroblasts; actives raise or lower the signal
# Method in brief: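 hDFCGF primary fibroblasts (human foreskin); chemical added; 24 h; MMP1 by ELISA; bidirectional fit vs DMSO.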
# [6] = read-out: Vascular cell adhesion molecule 1 (VCAM1), VCAM1 (gene 7412); assay: BSK_hDFCGF_VCAM1: BioMAP Diversity Plus: hDFCGF Assay for Vascular cell adhesion molecule 1 (VCAM1) Biomarker Activity (AID 2283065); conditions: primary human foreskin fibroblasts; actives raise or lower the signal;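 for AC50: VCAM-1 protein level quantified by ELISA after 24 h chemical exposure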
# Method in brief: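 ELISA read-out of VCAM-1 on human skin fibroblasts, 24 h post-dose; gain or loss of signal fitted bidirectionally against DMSO baseline.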
# [7] = read-out: Plasminogen activator inhibitor-1 (PAI1), SERPINE1 (gene 5054); assay: BSK_hDFCGF_PAI1: BioMAP Diversity Plus: hDFCGF Assay for Plasminogen activator inhibitor-1 (PAI1) Biomarker Activity (AID 2283066); conditions: primary human foreskin fibroblasts; actives raise or lower the signal
# Method in brief: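 Human foreskin fibroblasts in the hDFCGF system were dosed with compound for 24 h; PAI-1 was quantified by ELISA. Bidirectional curve fitting used DMSO as negative control and baseline.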
# [8] = read-out: Intercellular Adhesion Molecule 1 (ICAM1), ICAM1 (gene 3383); assay: BSK_KF3CT_ICAM1: BioMAP Diversity Plus: KF3CT Assay for Intercellular Adhesion Molecule 1 (ICAM1) Biomarker Activity (AID 2283067); conditions: primary human keratinocytes with fibroblasts; actives raise or lower the signal
# Method in brief: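 ELISA readout of ICAM-1; KF3CT human skin co-culture (keratinocytes + foreskin fibroblasts), 24 h post-dose; gain/loss fit vs DMSO baseline.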
# [9] = read-out: Interferon-gamma inducible Protein 10 (IP10), CXCL10 (gene 3627); assay: BSK_KF3CT_IP10: BioMAP Diversity Plus: KF3CT Assay for Interferon-gamma inducible Protein 10 (IP10) Biomarker Activity (AID 2283068); conditions: primary human keratinocytes with fibroblasts; actives raise or lower the signal
# Method in brief: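 Human keratinocyte plus foreskin fibroblast primary co-culture exposed to test chemical for 24 h; IP-10 measured by ELISA. Concentration-response fitted bidirectionally against DMSO control as baseline.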
# [10] = BSK_KF3CT_SRB: Viability Assessment in the BioMAP Diversity Plus: KF3CT Assay (AID 2283069); conditions: primary human keratinocytes with fibroblasts;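 note: total protein by sulforhodamine B staining as a cytotoxicity measure; read 24 h after compound addition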
# Method in brief: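 Keratinocytes co-cultured with foreskin fibroblasts (human primary); chemical added, 24 h; fix 10% TCA, stain 0.1% SRB, A560. Bidirectional fit vs DMSO.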
# [11] = read-out: Interleukin-1 alpha (IL1a), IL1A (gene 3552); assay: BSK_KF3CT_IL1a: BioMAP Diversity Plus: KF3CT Assay for Interleukin-1 alpha (IL1a) Biomarker Activity (AID 2283070); conditions: primary human keratinocytes with fibroblasts; actives raise or lower the signal
# Method in brief: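 Chemicals were dosed onto co-cultured human keratinocytes and foreskin fibroblasts, IL-1a was quantified by ELISA at 24 h, and activity was fitted in both directions relative to DMSO controls.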
# [12] = read-out: TIMP metallopeptidase inhibitor 2 (TIMP2), TIMP2 (gene 7077); assay: BSK_KF3CT_TIMP2: BioMAP Diversity Plus: KF3CT Assay for TIMP metallopeptidase inhibitor 2 (TIMP2) Biomarker Activity (AID 2283071); conditions: primary human keratinocytes with fibroblasts; actives raise or lower the signal
# Method in brief: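 Human primary keratinocyte/foreskin fibroblast co-culture dosed with chemical and sampled at 24 h. TIMP-2 levels quantified by ELISA; bidirectional fitting against DMSO negative control as baseline.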
# [13] = read-out: Transforming growth factor beta 1 (TGFb1), TGFB1 (gene 7040); assay: BSK_KF3CT_TGFb1: BioMAP Diversity Plus: KF3CT Assay for Transforming growth factor beta 1 (TGFb1) Biomarker Activity (AID 2283072); conditions: primary human keratinocytes with fibroblasts; actives raise or lower the signal
# Method in brief: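 Human keratinocyte plus foreskin fibroblast primary co-culture, dosed with chemical for 24 h. TGF-b1 quantified by ELISA. Activity fitted bidirectionally against DMSO negative control as baseline.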
# [14] = read-out: C-C motif chemokine 2 (Homo sapiens) (UniProt P13500); assay: BSK_KF3CT_MCP1: BioMAP Diversity Plus: KF3CT Assay for Monocyte Chemoattractant Protein 1 (MCP1/CCL2) Biomarker Activity (AID 2283073); conditions: primary human keratinocytes with fibroblasts; actives raise or lower the signal
# Method in brief: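 KF3CT skin co-culture (keratinocytes/foreskin fibroblasts), 24 h post-dose; MCP-1 by ELISA; gain/loss of signal fit bidirectionally vs DMSO baseline.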
# [15] = read-out: Matrix Metallopeptidase 9 (MMP9), MMP9 (gene 4318); assay: BSK_KF3CT_MMP9: BioMAP Diversity Plus: KF3CT Assay for Matrix Metallopeptidase 9 (MMP9) Biomarker Activity (AID 2283074); conditions: primary human keratinocytes with fibroblasts; actives raise or lower the signal;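 for AC50: MMP9 protein level quantified by ELISA in the co-culture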
# Method in brief: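 Human keratinocyte/foreskin fibroblast co-culture; compound added; 24 h; MMP-9 by ELISA; bidirectional fit vs DMSO baseline.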
# [16] = read-out: urokinase plasminogen activator (uPA), PLAU (gene 5328); assay: BSK_KF3CT_uPA: BioMAP Diversity Plus: KF3CT Assay for urokinase plasminogen activator (uPA) Biomarker Activity (AID 2283075); conditions: primary human keratinocytes with fibroblasts; actives raise or lower the signal
# Method in brief: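 ELISA readout of uPA, analyzed for signal gain or loss relative to DMSO, from a human primary keratinocyte–foreskin fibroblast co-culture measured 24 h after chemical treatment.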
# CD40, CD40 (gene 958) = assay: BSK_LPS_CD40: BioMAP Diversity Plus: LPS Assay for CD40 Biomarker Activity (AID 2283076); conditions: primary human HUVEC with PBMC; actives raise or lower the signal
# Method in brief: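 ELISA readout of CD40 in HUVEC/PBMC co-culture (BSK_LPS system), 24 h post-dosing; bidirectional curve fit, DMSO baseline; parallel SRB total-protein staining for cytotoxicity.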
# [17] = read-out: E-selectin (Homo sapiens) (UniProt P16581); assay: BSK_LPS_Eselectin: BioMAP Diversity Plus: LPS Assay for Eselectin Biomarker Activity (AID 2283077); conditions: primary human HUVEC with PBMC; actives raise or lower the signal
# Method in brief: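 ELISA readout of E-selectin, 24 h post-dose, HUVEC + PBMC co-culture (LPS system). Gain or loss of signal vs DMSO baseline, bidirectional fit.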
# [18] = read-out: Interleukin-8 (IL8), CXCL8 (gene 3576); assay: BSK_LPS_IL8: BioMAP Diversity Plus: LPS Assay for Interleukin-8 (IL8) Biomarker Activity (AID 2283078); conditions: primary human HUVEC with PBMC; actives raise or lower the signal
# Method in brief: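 HUVEC + PBMC co-culture, LPS-activated; test chemicals dosed, IL-8 read by ELISA at 24 h. Bidirectional curve fit vs DMSO baseline (gain or loss of signal).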
# [19] = BSK_hDFCGF_Proliferation: Cell Proliferation Assessment in the BioMAP Diversity Plus: hDFCGF Assay (AID 2283059); conditions: primary human foreskin fibroblasts;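 note: curves fitted for both rise and fall of signal versus DMSO baseline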
# Method in brief: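 Total protein read at 560 nm after 0.1% SRB staining of TCA-fixed human skin fibroblasts, […]. Activity is fitted in both directions relative to DMSO as baseline.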
# E-selectin (Homo sapiens), sequence (P16581 whole entry, looked up): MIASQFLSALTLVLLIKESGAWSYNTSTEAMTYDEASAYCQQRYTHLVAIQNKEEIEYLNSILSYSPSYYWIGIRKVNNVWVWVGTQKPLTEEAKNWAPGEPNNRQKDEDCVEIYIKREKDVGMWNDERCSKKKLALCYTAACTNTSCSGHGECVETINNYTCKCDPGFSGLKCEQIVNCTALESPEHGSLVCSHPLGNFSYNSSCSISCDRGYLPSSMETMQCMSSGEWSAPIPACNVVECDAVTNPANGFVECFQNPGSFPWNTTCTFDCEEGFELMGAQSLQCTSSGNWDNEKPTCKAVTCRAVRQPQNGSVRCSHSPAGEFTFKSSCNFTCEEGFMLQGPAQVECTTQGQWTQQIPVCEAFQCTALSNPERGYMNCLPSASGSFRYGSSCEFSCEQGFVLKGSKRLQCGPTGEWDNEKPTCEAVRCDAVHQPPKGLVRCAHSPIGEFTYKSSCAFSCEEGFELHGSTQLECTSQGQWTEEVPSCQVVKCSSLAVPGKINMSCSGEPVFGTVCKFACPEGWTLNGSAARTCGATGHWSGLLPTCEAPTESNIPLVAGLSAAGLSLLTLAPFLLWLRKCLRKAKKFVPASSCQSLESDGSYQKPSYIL
smiles,measurement,setting,value
CCCCN(CCCC)N=O,outcome,[1],inactive
same,outcome,[2],inactive
same,outcome,[3],inactive
same,outcome,[4],inactive
same,outcome,[5],inactive
same,outcome,[6],inactive
same,outcome,[7],inactive
same,outcome,[8],inactive
same,outcome,[9],inactive
same,outcome,[10],inactive
same,outcome,[11],inactive
same,outcome,[12],inactive
same,outcome,[13],inactive
same,outcome,[14],inactive
same,outcome,[15],inactive
same,outcome,[16],inactive
same,outcome,"CD40, CD40 (gene 958)",inactive
same,outcome,[17],inactive
same,outcome,[18],inactive
N#Cc1cc([N+](=O)[O-])ccc1N,outcome,[19],inactive
same,outcome,[1],inactive
same,outcome,[2],inactive
same,outcome,[3],inactive
same,outcome,[4],inactive
same,outcome,[5],inactive
same,outcome,[6],inactive
same,outcome,[9],inactive
same,outcome,[10],inactive
same,outcome,[11],inactive
same,outcome,[12],inactive
same,outcome,[13],inactive
same,outcome,[14],inactive
same,outcome,[16],inactive
same,outcome,"CD40, CD40 (gene 958)",inactive
same,outcome,[17],inactive
same,outcome,[18],inactive
ClC(Cl)=C(c1ccc(Cl)cc1)c1ccccc1Cl,AC50,[19],0.742 µM (active)
same,AC50,[1],2.86 µM (active)
same,AC50,[2],3.51 µM (active)
same,AC50,[3],3.94 µM (active)
same,AC50,[4],4.45 µM (active)
same,AC50,[5],3.83 µM (active)
same,AC50,[6],2.68 µM (active)
same,AC50,[10],6.86 µM (active)
same,AC50,[11],7 µM (active)
same,AC50,[12],3.67 µM (active)
same,AC50,[13],5.46 µM (active)
same,AC50,[14],7.15 µM (active)
same,AC50,[15],4.38 µM (active)
same,AC50,[16],11.2 µM (active)
same,AC50,"CD40, CD40 (gene 958)",20 µM (active)
same,AC50,[17],33.4 µM (active)
same,AC50,[18],20 µM (active)

# Source: PubChem BioAssay (EPA / NIEHS)
